HT1080 IDH1KD tx: toxicity to HT-1080 IDH1 knockdown cells (counter line). HT-1080 IDH1 knockdown viability, ATP luminescence, 48 h. Potency, µM (titrated, usually from 46.1 µM), for the others: at the top dose activity, negative = toxicity, usual class: cytotoxic. actives 2% (n = 360,000);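 also: potency is read from the fitted curve at half-maximal effect; 0% = DMSO wells and -100% = cell-free medium wells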
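Luminescent ATP read-out (CellTiter-Glo, 10 min at room temperature) after 48 h compound exposure at 37 °C gave viability of IDH1-knockdown HT-1080 cells. Activity was normalised to DMSO and cell-free wells, then fitted as concentration-response curves.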
IL-1B inflam inh: inhibitors of inflammasome signaling (IL-1 beta secretion); THP-1 LPS/ATP IL-1B secretion, AlphaLISA, 16 h; stronger effect = lower value; activity change, % at 57.5 µM; actives 4.7% (n = 360,000); AID 743279; in the data active = activity change below about -50%; inconclusive = mostly about -30% to -49%
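THP-1 cells pretreated 1 hr with compounds (up to 57.5 uM final), then stimulated with LPS (250 ng/mL final) plus ATP (1.25 mM final); secreted IL-1B measured by AlphaLISA after 16 hr, decreased signal indicating inhibition.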
DT40 TDP1 no CPT: qHTS for Inhibitors of human tyrosyl-DNA phosphodiesterase 1 (TDP1): qHTS in cells in absence of CPT. DT40 Tdp1-/- hTDP1 cells, no CPT, ATP luminescence, 48 h. Potency, µM (series often up to 46.2 µM), for inactives: at the top dose activity change, negative = growth inhibition, most hits filed as inhibitors. actives 15% (n = 420,000); also: potency is read from the fitted curve at half-maximal effect; nearly all actives have a fitted effect of over 55% in size
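Luminescent ATP content (CellTiter-Glo) served as the growth readout. Knockout chicken DT40 cells expressing human TDP1 were exposed to compounds without camptothecin for a minimum 48 hr at 37 °C.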
12-LOX inh: inhibitors of human 12S-lipoxygenase ALOX12. purified 12hLO, xylenol orange hydroperoxide absorbance. Potency, µM (top dose mostly 108 µM), without a hit: at the highest dose activity change, negative = inhibition, most hits filed as inhibitors. actives 1.1% (n = 580,000); also: potency is read from the fitted curve at half-maximal effect
Target sequence (P18054 whole entry, looked up): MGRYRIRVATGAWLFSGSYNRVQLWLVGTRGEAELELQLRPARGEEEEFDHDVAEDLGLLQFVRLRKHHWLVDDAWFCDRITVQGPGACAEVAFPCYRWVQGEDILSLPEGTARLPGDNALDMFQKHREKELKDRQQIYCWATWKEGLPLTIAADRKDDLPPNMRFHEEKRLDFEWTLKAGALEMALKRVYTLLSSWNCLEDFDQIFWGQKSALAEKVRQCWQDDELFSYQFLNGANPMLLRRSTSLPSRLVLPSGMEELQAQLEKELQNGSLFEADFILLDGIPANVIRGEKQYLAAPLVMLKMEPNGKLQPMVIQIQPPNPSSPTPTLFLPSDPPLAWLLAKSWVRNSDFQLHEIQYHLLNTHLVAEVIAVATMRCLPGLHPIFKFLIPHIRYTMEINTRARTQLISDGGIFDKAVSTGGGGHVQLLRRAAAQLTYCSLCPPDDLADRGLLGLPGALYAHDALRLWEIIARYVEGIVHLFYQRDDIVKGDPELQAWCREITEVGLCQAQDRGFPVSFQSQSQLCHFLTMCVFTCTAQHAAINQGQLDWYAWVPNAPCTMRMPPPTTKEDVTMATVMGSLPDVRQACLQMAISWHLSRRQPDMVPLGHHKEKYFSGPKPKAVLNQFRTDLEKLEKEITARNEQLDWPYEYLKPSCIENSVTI
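Purified human 12hLO at 150 nM in 25 mM Hepes, 0.01% Triton X-100, pH 7.0, preincubated 15 min at room temperature with compound. Reaction started with 40 uM arachidonic acid, 30 min at room temperature. Hydroperoxide measured by Fe-xylenol orange, 573/405 nm absorbance ratio.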
DT40 TDP1 CPT: growth inhibition of DT40 Tdp1-/-;hTDP1 cells with camptothecin (screen for TDP1 inhibitors) | actives 12% (n = 420,000) | chicken DT40 Tdp1-/-;hTDP1 cells + 20 nM CPT, ATP luminescence, 48 h | Potency, µM (top dose mostly 46.2 µM), without a hit: at the highest dose activity change, negative = growth inhibition, usual class: inhibitors | AID 686979; also: potency is read from the fitted curve at half-maximal effect; nearly all actives have a fitted effect of over 55% in size
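Cell growth measured by CellTiter-Glo luminescence after a minimum 48 h, 37 C compound exposure with 20 nM CPT in Tdp1-knockout DT40 cells stably expressing hTDP1, seeded 400/well; qHTS titration format.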
HT1080NT lethal: kills 2HG-producing HT-1080-NT fibrosarcoma cells. HT-1080-NT fibrosarcoma viability, CellTiter-Glo ATP luminescence, 48 h. actives 1.6% (n = 360,000). Potency, µM (highest dose often 46.1 µM), for inactives: top-dose activity, negative = less viability, most hits filed as cytotoxic;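 also: NT is the 2HG producing partner of a matched IDH1 knockdown line; potency is read from the fitted curve at half-maximal effect; 0% = DMSO-treated cells and -100% = media-only wells without cells; nearly all actives have a fitted effect of over 55% in size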
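HT-1080-NT; 750 cells/well; 5% FBS RPMI; 48 h compound, 37 degrees C; CellTiter-Glo luminescence; curve fitting and curve-class assignment.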
Active calls of the source: *; ? = inconclusive; · = no result given; [ ] = remark or other dose. The entries come from a sample that favours hits as a whole. Unless noted, calls follow the shape of the dose curve; as a rule, active = well fitted curve in the direction sought with a large enough effect; inconclusive = small, poorly fitted or top-dose-only effect, or another doubt; inactive = no such curve, though single readings can be large; an effect the other way counts as inactive or inconclusive. Unless noted, % is scaled to controls: 0 for no effect and ±100 for the full control effect.

SMILES	HT1080 IDH1KD tx	IL-1B inflam inh	DT40 TDP1 no CPT	12-LOX inh	DT40 TDP1 CPT	HT1080NT lethal
Cc1ccc(C(=O)c2cn(Cc3cccc(F)c3)c3nc(C)ccc3c2=O)cc1	·	·	20.6µM*	?	?	·
Cc1ccc(NC(=O)c2csc3c2CCCCC3)cc1C	·	·	·	-14.4%	·	·
C=CCNC(=O)C1COC2(CCCCC2)N1C(=O)c1cccc(F)c1 (stereo unspecified)	·	·	·	71.4%	·	·
CCOc1ccc(CNC(=O)Cn2nc(C)c3nn(-c4ccc(Cl)cc4)c(C)c3c2=O)cc1	·	·	-0.7%	-29.0%	-7.6%	·
C[C@@]12CCC=C[C@H]1[C@H](c1ccc3ccccc3c1/C=C/c1ccccc1)N(Cc1ccccc1)C2=O	-1.5%	38.0	?	13.7%	2.06µM*	-2.1%
COc1ccc(S(=O)(=O)Nc2ccc(S(=O)(=O)N3CCCCC3)cc2)cc1C	-2.4%	9.8	-10.9%	0.1%	0.2%	-0.7%
COc1ccc(N2CCN(Cc3cc4c(cc3O)CCC4)CC2)cc1	-10.2%	4.2	20.6µM*	-3.1%	25.9µM*	2.0%
O=C(NCC1Cn2cccc2C(=O)N1Cc1ccccc1)C1CCCC1 (stereo unspecified)	·	·	·	-1.0%	·	·
O=C1CN(C(=O)COC(=O)C23CC4CC(CC(C4)C2)C3)c2ccccc2N1	·	·	·	113.7%	·	·
CCOC(=O)CCCCCC(=O)Nc1ccc2c(c1)C(=O)N([C@@H](C)CO)C[C@@H](C)[C@H](CN(C)C(=O)Nc1ccccc1)OCCCC[C@H](C)O2	3.8%	17.0	6.2%	-42.5%	-7.5%	3.8%
COc1ccc(NC(=O)/C(Cl)=C(/Cl)S(=O)Cc2ccc(Cl)cc2)cn1 (stereo unspecified)	0.92µM*	-102.3*	0.259µM*	?	0.13µM*	1.3µM*
CCOC(=O)c1c(N2C(=O)Nc3cc(Cl)c(Cl)cc3N2O)sc2c1CCCCC2	?	-6.4	-29.1%	·	-18.7%	?
COc1cccc(-c2nc3nc(C)cc(C)n3c2Nc2ccc3c(c2)OCCO3)c1	-12.2%	6.5	25.9µM*	?	?	7.4%
COc1ccc(S(=O)(=O)N2CCN(Cc3nc4ccc(C)cc4o3)CC2)cc1Cl	·	·	?	-18.3%	18.4µM*	·
COc1cc(C(O)c2nc(-c3cncnc3)cs2)ccc1F (stereo unspecified)	-0.5%	9.0	-18.1%	?	12.8%	11.4%
COc1ccc(Cc2nc3c4c(ncn3n2)Oc2ccc3ccccc3c2C4c2ccc(OC)c(OC)c2)cc1 (stereo unspecified)	7.2%	0.0	-36.4%	-6.9%	-3.3%	1.6%
O=C(Nc1cccc(Cl)c1)N(Cc1nc2ccccc2c(=O)[nH]1)Cc1cccs1	-11.5%	?	23.1µM*	-5.5%	23.1µM*	-2.8%
Cc1ccc(S(=O)(=O)N2CCN(C(=O)CN3CCN(c4ccc(O)cc4)CC3)CC2)cc1	-1.0%	2.2	?	?	?	2.4%
CCn1c(CN2CCCCC2)nc2cc(NC(=O)c3ccccc3[N+](=O)[O-])ccc21	·	·	?	-1.4%	?	·
CCn1c(CN2CCCCC2)nc2cc(NC(=O)c3ccc([N+](=O)[O-])cc3)ccc21	·	·	9.2µM*	-5.6%	9.2µM*	·
O=S(=O)(c1ccc(Br)s1)N1CCC(Cc2ccccc2)CC1	-0.7%	-3.2	?	19.0%	14.1µM*	3.4%
Cc1ccc(-c2nnc(-c3ccccc3)o2)cc1	-3.2%	21.8	?	0.0%	-21.7%	-1.9%
O=C(NCCSc1c(-c2ccc(Br)cc2)[nH]c2ccccc12)c1ccc(S(=O)(=O)N2CCOCC2)cc1	·	·	4.11µM*	-17.2%	3.66µM*	·
Cc1cccc(-n2c3c(cc(C#N)c2=O)C(=O)CC(c2ccccc2)C3)c1 (stereo unspecified)	·	·	·	-3.4%	·	·
Cc1cc(C)c2nc(N(Cc3cccnc3)C(=O)CCOc3ccccc3)sc2c1	·	·	?	-11.6%	-17.6%	·
SMILES	HT1080 IDH1KD tx	IL-1B inflam inh	DT40 TDP1 no CPT	12-LOX inh	DT40 TDP1 CPT	HT1080NT lethal
CC(C)CNC(=O)C1(C)CCCN1C(=O)C(C)(C)Oc1ccc(Cl)cc1 (stereo unspecified)	8.8%	41.7	16.4µM*	-1.3%	?	5.0%
CCCC(C)c1nnc(NC(=O)Cc2ccc(OC)cc2OC)s1 (stereo unspecified)	·	·	·	-3.1%	·	·
Cc1ccn2c(NCc3ccco3)c(-c3ccccc3)nc2c1	5.1%	·	11.2µM*	·	?	0.9%
CN(C)C[C@@H]1CN(S(C)(=O)=O)C[C@H]1NC(=O)CCCc1ccccc1	·	·	·	52.7%	·	·
CC1(C)NC(=O)N(CC(=O)N2CCN(S(=O)(=O)c3cc(Cl)ccc3Cl)CC2)C1=O	0.0%	-6.2	-5.6%	-13.4%	-1.4%	12.5%
Cc1ccc(C(=O)NCC(O)c2ccc(F)c(F)c2)cn1 (stereo unspecified)	·	·	·	-25.0%	·	·
NS(=O)(=O)c1cccc2nsnc12	·	·	·	11.4%	·	·
O=C(Nc1ccccc1C(=O)OCC(=O)C12CC3CC(CC(C3)C1)C2)c1ccc([N+](=O)[O-])cc1Cl	·	·	·	28.1%	·	·
CCO[C@@H]1OC(C(=O)NCc2ccccc2)=C[C@H](c2ccc(Br)cc2)[C@H]1CCCO	1.0%	0.0	?	?	23.1µM*	-0.2%
CC(=O)N[C@@H](CO)C(=O)N[C@@H](CC(=O)O)C(=O)N[C@@H](CCCCN)C(=O)N1CCC[C@H]1C(=O)O	·	·	·	-2.9%[22.9 µM]	·	·
CCOc1ccc(NC(=O)CSc2nc3ccsc3c(=O)n2C(C)CC)cc1 (stereo unspecified)	·	·	10.3µM*	-25.8%	?	·
Cc1ccccc1NC(=S)NCCSc1ccc(Cl)cc1	-0.9%	-81.5*	18.4µM*	44.7µM*	?	-0.5%
O=C(Nc1ccc(Cc2ccncc2)cc1)C1CCC(N2C(=O)C3C4C=CC(C5CC45)C3C2=O)CC1 (stereo unspecified)	?	0.0	14.6µM*	-11.9%	18.4µM*	?
COc1ccc(-c2nc3scc(CCNS(=O)(=O)c4ccc(F)c(C(F)(F)F)c4)n3n2)cc1OC	·	·	13µM*	-24.5%	14.6µM*	·
O=c1oc2ccc(NS(=O)(=O)c3cccc4cccnc34)cc2s1	-12.8%	-0.3	23.1µM*	-48.9%	20.6µM*	-14.8%
CCC(CC)CC1CN2CCc3cc(OC)c(OC)cc3C2CC1(O)CC (stereo unspecified)	-13.3%	-7.0	8.2µM*	-0.9%	8.2µM*	-13.8%
CC(=O)c1ccc(NC(=O)CSc2nc(N3CCOCC3)c3c(c2C#N)CC(C)(C)OC3)cc1	·	·	·	23.5%	·	·
Cc1cc(C(=O)CN2CCCCC2)c(C)n1-c1ccc(F)cc1	-8.1%	-26.1	?	-9.2%	-29.2%	-3.7%
COCCNc1c(-c2ccc(OC)cc2)nc2ccc(Cl)cn12	1.4%	?	?	-11.4%	?	-2.1%
CN(C)[C@@H]1CN(Cc2ccccn2)CC[C@]1(O)c1ccccc1	·	·	·	55.6%	·	·

Assay outcomes deposited in PubChem by National Center for Advancing Translational Sciences (NCATS).
